D1 antagonist = human D1 dopamine receptor antagonism. P21728. HEK293 TREx D1 cells, calcium flux, dopamine EC80; hits give low values. activity change, negative = inhibition, % at 10 µM. 360,000 tested, 3.2% active. AID 504652; in the data active means activity change below about -30%; further: on the % scale 0 is the no-effect control and ±100 the full control effect
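Inducible Hek293 Trex D1 cells (tetracycline, overnight, 30 C). Calcium dye 30–90 min RT. Antagonist mode: EC80 dopamine added after 180 s compound read.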
DRD3 antagonist = blocks the human D3 dopamine receptor | D3R cells, DiscoveRx beta-arrestin luminescence, antagonist mode; hits give low values | max response, negative = inhibition, % | P35462 | 360,000 tested, 2.5% active; in the data active means max response below about -50%; inconclusive means no clear call, values can overlap the other calls; further: on the % scale 0 is the no-effect control and ±100 the full control effect
Target sequence (P35462 whole entry, looked up): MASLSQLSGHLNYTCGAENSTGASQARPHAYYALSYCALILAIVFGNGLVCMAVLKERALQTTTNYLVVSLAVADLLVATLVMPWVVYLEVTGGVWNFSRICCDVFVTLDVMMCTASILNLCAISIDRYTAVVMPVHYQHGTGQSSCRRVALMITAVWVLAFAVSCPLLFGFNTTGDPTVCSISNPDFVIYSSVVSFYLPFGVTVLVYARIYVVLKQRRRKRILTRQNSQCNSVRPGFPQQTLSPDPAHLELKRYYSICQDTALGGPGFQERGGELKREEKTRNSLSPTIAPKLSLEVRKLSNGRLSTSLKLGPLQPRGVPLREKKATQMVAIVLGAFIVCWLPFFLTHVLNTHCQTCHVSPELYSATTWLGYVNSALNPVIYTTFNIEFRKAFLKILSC
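Cells expressing the human receptor were seeded at 1500 cells/well, incubated overnight at 37 degrees C in 5% CO2, then exposed to library compounds with dopamine controls for 90 minutes at 37 degrees C before luminescent detection.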
D3 ag = D3 dopamine receptor (human) agonism; P35462; D3R DiscoveRx beta-arrestin cells, luminescence, 90 min; max activation, %; 410,000 tested, 0.58% active; in the data active means max activation above about 30%; further: 0% is about no effect
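Agonist mode: compounds and dopamine controls were applied to plated cells for 90 min at 37 degrees C after an overnight attachment at 1500 cells/well. Luminescent read-out followed 30 - 60 minutes at room temperature with DiscoveRx detection reagent.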
D1 potentiator = potentiators of human D1 dopamine receptor | P21728 | 360,000 tested, 0.036% active | potentiation, % at 10 µM | HEK293 TREx D1 cells, calcium flux, dopamine EC20 potentiation; in the data active means potentiation above about 30%; further: 0% is about no effect
D1 agonist = activates the human D1 dopamine receptor; P21728; HEK293 T-REx D1 cells, calcium flux, agonist mode; activation, % at 2 µM; 360,000 tested, 1% active; AID 504660; in the data active means activation above about 30%; further: 0% is about no effect
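Agonism was scored from calcium flux recorded over 180 s (1 read/s) after pintool compound addition, following a 10-cycle baseline. Cells were inducible force-coupled HEK293 TREx D1, plated overnight at 30 C and loaded with no-wash calcium dye.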
Starred values were filed as active, the others as inactive; u = inconclusive; x = no result shown. In the library only some 6.1% were active in any assay of this set; here they are far more common.

SMILES | D1 antagonist | DRD3 antagonist | D3 ag | D1 potentiator | D1 agonist
CCc1ccc(NCc2cc3ccc(OC)cc3n(CC(=O)Nc3ccc(F)cc3F)c2=O)cc1 | -2 | x | 2 | -1 | 0
CC(C)c1ccc(Nc2ncnc3c2c(-c2ccccc2)cn3-c2ccccc2)cc1 | 7 | x | -5 | -1 | -1
COC(=O)/C=C(\C)N=Nc1c(O)[nH]c2ccccc12 | 26 | -13 | -5 | -4 | 144*
Cc1ccccc1NC(=O)CN1C(=O)CCn2nc(-c3cccn3C)cc21 | -2 | x | 11 | 0 | 3
COc1ccc(NC(=O)c2sc3nc(-c4ccc(OC)cc4)cc(C(F)(F)F)c3c2N)cc1 | -9 | x | 1 | -1 | 11
O.O=C([O-])CC([S-])C(=O)[O-].[Au+].[Na+].[Na+] (stereo unspecified) | x | x | -17 | x | x
O=C(O)CCN1C(=O)C2C3c4ccccc4C(c4ccccc43)[C@@H]2C1=O (stereo partly specified) | -31* | -6 | 1 | 2 | 3
O=C(NC1CCCCCCC1)c1ccc(S(=O)(=O)N2CCCC2)cc1 | -6 | -53* | 3 | -3 | 1
O=C1c2ccccc2C(=O)N1Cc1cc(Cl)c(O)c([N+](=O)[O-])c1 | 3 | -8 | -7 | 2 | 4
CN(c1ccccc1)S(=O)(=O)c1ccc(C(=O)Nc2nnc(-c3ccc(F)cc3)o2)cc1 | -15 | -88* | -4 | 21 | 18
COc1cccc(NC(=O)Cn2c(=O)n(CCCCC(=O)NCCc3ccccc3)c(=O)c3ccccc32)c1 | -44* | x | -8 | 2 | 0
CC(CN1CCOCC1)OC(=O)c1ccc(Br)cc1 (stereo unspecified) | 7 | -67* | -18 | 5 | 2
COc1ccc(OCCn2nnc3sc4c(c3c2=O)CCCC4)cc1 | 0 | x | -1 | 3 | -1
CCCNC(=O)C(Cc1cccc(Cl)c1)NC(=O)c1ccc(C#N)cc1 (stereo unspecified) | -26 | 10 | -2 | -5 | -1
Cc1ccccc1C(=O)NNC(=S)NC(=O)c1ccc(Cl)cc1Cl | -52* | -14 | -4 | 16 | 158*
C=N[C@@H](C(=O)N[C@@H]1C(=O)N2[C@@H]1SC(C)(C)[C@@H]2C(=O)O)c1ccccc1 | x | x | -6 | x | x
O=C(NCCN1CCOCC1)c1cc(-c2ccc(Cl)c(Cl)c2)on1 | 6 | 11 | -3 | -2 | 4
Cc1ccc(NC(=S)N(CCCN2CCN(C)CC2)Cc2cccs2)cc1 | 0 | -2 | -4 | 1 | 6
Cc1cc(C)n2nc(SCc3cccc(S(=O)(=O)N(C)C)c3)nc2n1 | -11 | 17 | 3 | -7 | 11
C=CCn1c(Cc2nc3ccc(Cl)cc3[nH]2)n[nH]c1=S | 4 | -11 | -4 | 0 | 3
O=S1(=O)c2ccccc2N(Cc2ccccc2Cl)c2ccccc21 | -2 | x | -14 | -1 | 12
CCCCCCCCCCCCCCCCC(C(=O)O)C(O)(CC(=O)O)C(=O)O (stereo unspecified) | x | x | 40* | x | x
Cc1csc2nc(COC(=O)c3cccc(NC(=O)c4cccc(Cl)c4)c3)cc(=O)n12 | -15 | x | -25 | 1 | -1
CC1CCN(C(=O)c2ccc(NC3=C(Cl)C(=O)N(Cc4ccccc4)C3=O)cc2)CC1 | -8 | -53* | -33 | -5 | 9
Cc1cc(C)c(C(=O)CN2C(=O)NC3(CCC(C)CC3)C2=O)cc1C (stereo unspecified) | -29 | -6 | -2 | -1 | 3
Clc1ccc2c(N3CCOCC3)ccnc2c1 | -3 | -4 | 1 | -2 | 3
Cc1c(C(=O)NCC2COc3ccccc3O2)oc2ccc(S(=O)(=O)N3CC(C)CC(C)C3)cc12 (stereo unspecified) | -31* | -20 | -25 | -3 | 3
COc1ccc(CCNC(=O)CN2C(=O)COc3ccc(S(=O)(=O)N4CCOCC4)cc32)cc1OC | -52* | 5 | -9 | -2 | 2
COc1ccc(-c2nc3ccccc3n3c(-c4cccc(C)c4)c4c(=O)n(C)c(=O)n(C)c4c23)cc1 | 0 | x | -10 | -5 | 3
O=C(Nc1cccc(N=Cc2cc(Cl)cc(Br)c2O)c1)c1ccco1 | -3 | -75* | -7 | -2 | 20
